CD40 NFkB inh = CD40 pathway inhibition in BL2 cells | BL2 NF-kB luciferase reporter, CD40L-induced, 4 h | inhibition, % at 10 µM | 83,000 tested, 0.94% active | AID 1053188;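 active means mean inhibition of at least 50% with a set share of replicates also reaching that level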
Large screens that a line does not name were inactive; ! = a repeat was not active; [ ] = dose if it differs, or a comment. Shown is part of a subset that was picked to be rich in hits.

CC12CCC3C(CCC4(O)CC(O)CCC34C=NO)C1(O)CCC2C1=COC(=O)C1 (stereo not drawn)	CD40 NFkB inh 56.0
O=C(O)[C@H]1[C@H](CO)[C@H]2Cn3c(ccc(-c4ccncc4)c3=O)[C@@H]1N2S(=O)(=O)c1ccccc1F	none
C[C@@H]1CN([C@@H](C)CO)C(=O)c2c(c3ccccc3n2C)-c2ccccc2CO[C@@H]1CN(C)C(=O)Oc1ccccc1	none
C[C@]12CC[C@H]3[C@@H](CCC4=CC(=O)CC[C@@]43C)[C@@H]1CC[C@H]2O	none
O=[N+]([O-])c1ccc(N2CC2)c([N+](=O)[O-])c1	none
Cc1ccc(OC(=O)N(C)C[C@H]2OCc3ccccc3-c3c(n(C)c4ccccc34)C(=O)N([C@@H](C)CO)C[C@H]2C)cc1	none
O=C(Cc1ccccn1)N1CCCCN2[C@H](CO)[C@H](c3ccc(Br)cc3)[C@@H]2C1	none
O=[N+]([O-])c1ccc(N2CCCCC2)c2ncccc12	none
O=C(O)[C@@H]1[C@@H](CO)[C@@H]2Cn3c(ccc(-c4ccc(F)cc4)c3=O)[C@H]1N2CC1CCCCC1	none
COc1cc(C2c3cc4c(cc3CC3COC(=O)C32)OCO4)cc(OC)c1O (stereo not drawn)	none
CC(C)NC(=O)N1[C@@H]2Cn3c(ccc(-c4cccc(C(=O)N(C)C)c4)c3=O)[C@H]1[C@@H](C(=O)O)[C@@H]2CO	none
O=C(Cc1cccnc1)N1CCCCN2[C@H](C1)[C@H](c1ccc(C#CC3(O)CCCC3)cc1)[C@@H]2CO	none
CC(C)NC(=O)N1C[C@@H]2C(c3ccc(Br)cc3)[C@H](C1)N2C (stereo partly drawn)	none
COC(=O)[C@H]1[C@H](CO)[C@H]2Cn3c(ccc(-c4cccc(F)c4)c3=O)[C@@H]1N2Cc1cccnc1	none
C[C@]12CCC3C(CC[C@H]4C[C@@H](O)CC[C@]34C)C1C[C@@H](O)[C@@H]2O (stereo partly drawn)	none
CCN(CC)C(=O)c1ccc(NC(=O)Nc2ccccc2F)cc1	CD40 NFkB inh 83.5
CN1[C@@H]2CN(S(C)(=O)=O)C[C@H]1C2c1ccc(Br)cc1 (stereo partly drawn)	CD40 NFkB inh 27.8!
CCC(=O)N1[C@@H]2Cn3c(ccc(C4=CCCC4)c3=O)[C@H]1[C@@H](C(=O)OC)[C@@H]2CO	none
C=CCN1CCC23c4c5ccc(O)c4OC2C(=O)CCC3(O)C1C5 (stereo not drawn)	none
c1ccc(CC(c2ccccc2)N2CCCCC2)cc1 (stereo not drawn)	none
O=C1NC2C(=CC(O)C(O)C2O)c2cc3c(c(O)c21)OCO3 (stereo not drawn)	CD40 NFkB inh 107.5
C[C@]12CC[C@H](O)C[C@H]1CC[C@@H]1[C@@H]2CC[C@]2(C)[C@@H](c3ccc(=O)oc3)CC[C@]12O	CD40 NFkB inh 58.2[25 µM]
CS(=O)(=O)N1C[C@@H]2C(c3ccccc3)[C@H](C1)N2CC1CC1 (stereo partly drawn)	none
CN(C)CC#Cc1ccc([C@@H]2[C@@H](CO)N3CCCCN(C(=O)Cc4ccccn4)C[C@H]23)cc1	none
Cn1ncnc2c(=O)n(C)c(=O)nc1-2	CD40 NFkB inh 86.0
CC(C)(C)n1cc(C(=O)c2ccc3ccccc3c2O)cn1	CD40 NFkB inh 54.5
CN1[C@@H]2CN(S(C)(=O)=O)C[C@H]1C2c1ccccc1 (stereo partly drawn)	none
C=CCN1[C@@H]2CN(CC(F)(F)F)C[C@H]1C2c1ccc(Br)cc1 (stereo partly drawn)	none
CN1[C@@H]2CN(CC(F)(F)F)C[C@H]1C2c1ccc(Br)cc1 (stereo partly drawn)	none
CS(=O)(=O)N1C[C@@H]2N[C@H](C1)C2c1ccc(Br)cc1 (stereo partly drawn)	none
CCN(CC)C(=O)c1ccc(NC(=O)c2cccc(S(=O)(=O)N3CCN(Cc4ccccc4)CC3)c2)cc1	none
O=C(Cc1ccccc1)N1CCCCN2[C@@H](CO)[C@H](c3ccc(C#Cc4ccccc4)cc3)[C@@H]2C1	none
CC(C)NC(=O)N1C[C@@H]2C(c3ccccc3)[C@H](C1)N2C (stereo partly drawn)	none
C=CCN1[C@@H]2CN(C(C)=O)C[C@H]1C2c1ccc(Br)cc1 (stereo partly drawn)	none
CC1OC(OC2C(O)CC(OC3C(O)CC(OC4CCC5(C)C(CCC6C5CCC5(C)C(C7=CC(=O)OC7)C(O)CC65O)C4)OC3C)OC2C)CC(O)C1O (stereo not drawn)	CD40 NFkB inh 57.6
CC(C)NC(C)C(=O)c1ccc2ccccc2c1 (stereo not drawn)	none
O=[N+]([O-])c1ccc(N2CCOCC2)c2c1no[n+]2[O-]	CD40 NFkB inh 86.0
Oc1ccc2c3c1OC1c4[nH]c5ccccc5c4CC4(O)C(C2)N(CC2CC2)CCC314 (stereo not drawn)	none
CCCNC(=O)[C@@H]1[C@@H](CO)[C@@H]2Cn3c(cccc3=O)[C@@H]2N1C	none
CCN(CC)C(=O)c1ccc(NC(=O)c2ccc(N3CCCC3=O)cc2)cc1	none
CN(C(=O)Cc1ccccc1)C(CN1CCCC1)c1ccccc1 (stereo not drawn)	none
O=C1NC2C(O)C(O)C(O)C(O)C2c2cc3c(c(O)c21)OCO3 (stereo not drawn)	CD40 NFkB inh 97.1
CC1CC(C)CC(C)C(O)C(C#N)=CC=CCC(C2CCCC2C(=O)O)OC(=O)CC(O)C(C)C1 (stereo not drawn)	CD40 NFkB inh 94.1
O=C(Cc1cccnc1)N1CCCCN2[C@H](CO)[C@H](c3ccc(C#CC4(O)CCCC4)cc3)[C@H]2C1	none
COC(=O)[C@@H]1[C@@H](CO)[C@@H]2Cn3c(cccc3=O)[C@H]1N2C(=O)C1CC1	none
CS(=O)(=O)N1C[C@@H]2N[C@H](C1)C2c1ccccc1 (stereo partly drawn)	none
C=C(C)[C@@H]1CCC(C)=C[C@H]1c1c(OC)cc(C)cc1OC	none
C[C@]12CC[C@@H](O)C[C@@H]1CC[C@@H]1[C@@H]2CC[C@]2(C)C(=O)CC[C@@H]12	none
COC(=O)[C@@H]1[C@@H](CO)[C@@H]2Cn3c(ccc(-c4cccc(C(=O)N(C)C)c4)c3=O)[C@H]1N2CC1CC1	none
COC(=O)C1=C(C(=O)OC)C2OC1c1cc3ccccc3cc12	CD40 NFkB inh 102.5
OC[C@@H]1Nc2ccc(C#Cc3cccnc3)cc2[C@@H]2NCC[C@H]12	none
CC(=O)OC1CC2(O)C3CCC4CC(O)CCC4(C)C3CCC2(C)C1C1=CC(=O)OC1 (stereo not drawn)	CD40 NFkB inh 75.0
C[C@H](CO)N1C[C@H](C)[C@H](CN(C)C(=O)Oc2cccc3ccccc23)OCc2cn(nn2)CCCC1=O	none
CC12CCC3C(CCC4(O)CC(O)CCC34C=O)C1(O)CCC2C1=CC(=O)OC1 (stereo not drawn)	CD40 NFkB inh 75.0
Cc1ccc(OC(=O)N(C)C[C@@H]2OCc3ccccc3-c3c(n(C)c4ccccc34)C(=O)N([C@H](C)CO)C[C@@H]2C)cc1	none
CC=Cc1ccc2n(c1=O)C[C@H]1[C@H](CO)[C@@H](C(=O)N(C)C)[C@@H]2N1C (mixture of isomers)	none
O=C(Cc1ccccn1)N1CCCCN2[C@@H](CO)[C@H](c3ccc(-c4ccccc4F)cc3)[C@@H]2C1	none
CCN1C[C@]2(COC)CCC(OC)[C@@]34C5C[C@]6(O)[C@H](OC(=O)c7ccc(OC)cc7)C5[C@@](OC(C)=O)(C[C@H]6OC)[C@@H]([C@H](OC)C23)[C@@H]14 (stereo partly drawn)	none
COP(=S)(OC)SCN1C(=O)c2ccccc2C1=O	CD40 NFkB inh 32.1
CC1=C[C@H]2[C@]3(O)[C@H](C)[C@@H](O)[C@@]4(O)[C@H]([C@@H]3C=C(CO)C[C@]2(O)C1=O)C4(C)C	none

Screening data deposited in PubChem by Broad Institute.
